Legend:
Test in all cases: thermal shift delta Tm vs DMSO control; higher = stronger stabilization (binding)
Conditions in all cases: 12.5 µM; protein concentration 2 µM
LOC_OS04G57630-cb004 = test system: LOC_OS04G57630-cb004
Method in brief: (§1)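 The melting temperature shift given here is a triplicate mean, measured against protein that received only DMSO. Melting temperatures came from Boltzmann fits of differential scanning fluorimetry data on E. coli-expressed, purified rice kinase domain constructs. Each 19.5 μl well contained 2 μM kinase, 100 mM potassium phosphate pH 7.5, 150 mM NaCl, 10% glycerol, 5 × SYPRO Orange and compound in DMSO. Plates were scanned from 25°C to 95°C at 0.05°C/s.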

LOC_OS05G07850-cb002 = test system: LOC_OS05G07850-cb002
Method in brief: as §1

LOC_OS05G16824-cb004 = test system: LOC_OS05G16824-cb004
Method in brief: as §1

LOC_OS05G28520-cb001 = test system: LOC_OS05G28520-cb001
Method in brief: as §1

LOC_OS05G30820-cb001 = test system: LOC_OS05G30820-cb001
Method in brief: as §1

LOC_OS05G43570-cb004 = test system: LOC_OS05G43570-cb004
Method in brief: as §1

LOC_OS06G16330-cb003 = test system: LOC_OS06G16330-cb003
Method in brief: as §1

LOC_OS06G22820-cb001 = test system: T1, LOC_OS06G22820-cb001
T1 sequence (whole entry): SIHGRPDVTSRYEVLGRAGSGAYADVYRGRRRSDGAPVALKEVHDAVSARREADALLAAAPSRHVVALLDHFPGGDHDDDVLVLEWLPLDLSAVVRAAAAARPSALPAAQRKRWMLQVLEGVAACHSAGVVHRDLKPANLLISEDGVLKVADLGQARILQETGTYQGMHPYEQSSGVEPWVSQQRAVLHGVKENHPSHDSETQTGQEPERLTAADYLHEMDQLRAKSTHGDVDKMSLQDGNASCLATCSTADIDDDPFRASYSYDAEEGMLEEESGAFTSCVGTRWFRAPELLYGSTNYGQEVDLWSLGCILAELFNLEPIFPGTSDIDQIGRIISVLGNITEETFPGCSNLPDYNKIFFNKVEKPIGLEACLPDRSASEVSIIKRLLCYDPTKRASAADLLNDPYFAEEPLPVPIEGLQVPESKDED
Method in brief: as §1

LOC_OS07G06570-cb004 = test system: LOC_OS07G06570-cb004
Method in brief: as §1

LOC_OS07G07230-cb001 = test system: LOC_OS07G07230-cb001
Method in brief: as §1

LOC_OS06G16330-cb003, sequence (as listed by the source): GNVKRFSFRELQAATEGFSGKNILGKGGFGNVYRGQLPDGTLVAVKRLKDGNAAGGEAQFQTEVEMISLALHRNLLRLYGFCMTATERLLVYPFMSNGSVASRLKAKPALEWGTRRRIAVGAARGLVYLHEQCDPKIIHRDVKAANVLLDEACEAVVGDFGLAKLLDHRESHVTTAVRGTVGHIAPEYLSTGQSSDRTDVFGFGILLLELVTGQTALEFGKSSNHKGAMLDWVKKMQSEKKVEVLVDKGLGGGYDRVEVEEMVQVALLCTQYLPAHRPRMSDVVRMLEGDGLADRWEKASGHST

SMILES	thermal shift delta Tm (LOC_OS04G57630-cb004) [°C]	thermal shift delta Tm (LOC_OS05G07850-cb002) [°C]	thermal shift delta Tm (LOC_OS05G16824-cb004) [°C]	thermal shift delta Tm (LOC_OS05G28520-cb001) [°C]	thermal shift delta Tm (LOC_OS05G30820-cb001) [°C]	thermal shift delta Tm (LOC_OS05G43570-cb004) [°C]	thermal shift delta Tm (LOC_OS06G16330-cb003) [°C]	thermal shift delta Tm (LOC_OS06G22820-cb001) [°C]	thermal shift delta Tm (LOC_OS07G06570-cb004) [°C]	thermal shift delta Tm (LOC_OS07G07230-cb001) [°C]
O=C(c1cccc(Cl)c1F)N1CCN(Cc2cccc(Nc3nccs3)n2)CC1	1.01	7.36	3.48	1.87	0.31	-0.14	10.8	0.57	1.24	0
COc1cc(Nc2ncc(F)c(Nc3ccc4c(n3)NC(=O)C(C)(C)O4)n2)cc(OC)c1OC	1.55	13.2	12.2	0.56	1.19	0.37	12.2	0.02	0.43	0.41
O=c1ncn2nc(Sc3ccc(F)cc3F)ccc2c1-c1c(Cl)cccc1Cl	0.07	0.12	0.83	0.17	0.49	0.49	-0.01	0.66	0.75	0.14
C=C[C@@](C)(/C=C/c1ccc(O)cc1)CCC=C(C)C [Bakuchiol]	0.09	0.26	-1.27	0.19	0.04	0.47	-0.03	0.41	0.83	0.15
Cn1c(Nc2ccc(C(F)(F)F)cc2)nc2cc(Oc3ccnc(-c4ncc(C(F)(F)F)[nH]4)c3)ccc21	1.62	0.57	1.67	0.86	0.81	3.24	1.24	2.74	1.82	-0.2
O=C1NCCc2[nH]c(-c3ccncc3)cc21	0.34	4.2	-2.22	0.25	0.53	0.46	1.3	0.55	0.4	0.42
COc1cc(N2CCN(C)CC2)ccc1Nc1nccc(-c2cn(C)c3cnccc23)n1	0.55	11.8	-3.65	0.25	0.38	0.32	5.31	0.11	1.53	0.44
CCn1cc(-c2ccnc3[nH]c(-c4cccc(CN(C)C)c4)cc23)c(-c2ccc(NC(=O)N(C)C)cc2)n1	1.27	8.63	0.47	0.42	0.52	0.64	4.22	0.71	1.35	0.42
CCN1CCN(Cc2ccc(Nc3ncc(F)c(-c4cc(F)c5nc(C)n(C(C)C)c5c4)n3)nc2)CC1	1.35	12.6	3.33	0.73	0.2	0.41	6.17	0.41	1.14	0.37
CO[C@@H](C(=O)N1Cc2[nH]nc(NC(=O)c3ccc(N4CCN(C)CC4)cc3)c2C1)c1ccccc1	2.02	6.58	5.14	0.31	0.48	0.25	7.87	2.69	0.66	0
CNC(=O)c1cccc(-c2ccc3c(N4CCOC[C@@H]4C)nc(N4CCOC[C@@H]4C)nc3n2)c1 [Vistusertib (AZD2014)]	-0.14	0.07	-6.13	-0.26	0.67	0.5	0.19	0.59	0.64	0.29
CS(=O)(=O)c1ccc(-c2cnc(N)c(C(=O)Nc3ccccc3)n2)cc1	0.45	8.7	-1.5	0.25	0.57	0.1	2.51	0.37	0.82	0.7
NCC(=O)Nc1ccc(-n2nc(C(F)(F)F)cc2-c2ccc3c(ccc4ccccc43)c2)cc1	-0.2	1.75	1.88	0.25	-0.08	0.27	0.39	0.4	0.5	0.18
O=C(NCc1cccc(O)c1)Nc1nc(-c2ccncc2)cs1	1.08	3.27	-3.55	0.81	0.5	1.02	0.47	0.43	1.09	0.35
COc1cc2ncnc(Oc3ccc(CC(=O)Nc4cnn(C(C)C)c4)cc3)c2cc1OC	1.78	8.95	0.86	0.43	0.37	-0.02	0.82	0.41	1.54	0.45
O=c1[nH]nc(Sc2ncc([N+](=O)[O-])s2)n1-c1ccc2c(c1)OCCO2	-1.46	-1.46	-2.53	0.59	0.64	0.84	-0.58	0.5	3.84	0.07
COCCNCc1ccc(-c2cc3nccc(Oc4ccc(NC(=O)C5(C(=O)Nc6ccc(F)cc6)CC5)cc4F)c3s2)nc1 [Sitravatinib (MGCD516)]	7.89	14.5	10.7	7.64	0.29	0.73	9.07	0.6	0.67	-0.46
C[C@@H](N)c1ccc(C(=O)Nc2ccnc3[nH]ccc23)cc1	0.16	3.37	-0.56	0.67	0.3	0.84	2.93	0.59	0.72	-0.1
Cc1cc(CS(=O)(=O)c2ccccc2)cc(OCc2ccc(CN3CCC[C@@H]3CO)cc2)c1	0.05	-0.44	-3.52	0.56	0.38	0.08	-0.51	0.68	1.18	0.08
COc1cc2c(Nc3ccc(NC(=O)c4ccccc4)cc3)ncnc2cc1OCCCN1CCOCC1	1.89	5.62	1.9	1.02	0.36	0.4	1.97	0.94	0.77	0.42

SMILES	thermal shift delta Tm (LOC_OS04G57630-cb004) [°C]	thermal shift delta Tm (LOC_OS05G07850-cb002) [°C]	thermal shift delta Tm (LOC_OS05G16824-cb004) [°C]	thermal shift delta Tm (LOC_OS05G28520-cb001) [°C]	thermal shift delta Tm (LOC_OS05G30820-cb001) [°C]	thermal shift delta Tm (LOC_OS05G43570-cb004) [°C]	thermal shift delta Tm (LOC_OS06G16330-cb003) [°C]	thermal shift delta Tm (LOC_OS06G22820-cb001) [°C]	thermal shift delta Tm (LOC_OS07G06570-cb004) [°C]	thermal shift delta Tm (LOC_OS07G07230-cb001) [°C]
Cc1cn(-c2cc(NC(=O)c3ccc(C)c(Nc4nccc(-c5cccnc5)n4)c3)cc(C(F)(F)F)c2)cn1 [Nilotinib (AMN-107)]	-0.2	-0.28	-8.56	0.53	0.44	0.26	-0.09	0.72	0.96	0.47
O=c1cc(-c2ccccc2)oc2c(O)c(O)ccc12 [7,8-Dihydroxyflavone]	-0.51	1.25	-6.61	2.12	1.22	1.47	1.88	1.1	3.28	0.94
C=CC(=O)N1CC[C@@H](Oc2nc(Nc3ccc(N4CCC(N5CCN(C)CC5)CC4)cc3)c(C(N)=O)nc2CC)C1 [Naquotinib(ASP8273)]	3.28	13.1	11.6	1.04	0.55	0.27	10	0.25	1.6	0.69
COc1ccc(S(=O)(=O)N(CCO)c2ccccc2CN(C)C/C=C/c2ccc(Cl)cc2)cc1 [KN-93 Phosphate]	0.49	0.97	1.97	0.31	0.17	0.27	-0.14	0.35	1.18	0.21
CC1(COc2ccc3c(c2)ncn3-c2ccc3cccc(N4CCC(N)CC4)c3n2)COC1	5.42	16.1	11.8	0.28	1.67	0.2	7.62	0.26	0.43	-0.34
CO[C@H]1C[C@@H]2CC[C@@H](C)[C@@](O)(O2)C(=O)C(=O)N2CCCC[C@H]2C(=O)O[C@H]([C@H](C)C[C@@H]2CC[C@@H](OC(=O)C(C)(CO)CO)[C@H](OC)C2)CC(=O)[C@H](C)/C=C(\C)[C@@H](O)[C@@H](OC)C(=O)[C@H](C)C[C@H](C)/C=C/C=C/C=C/1C	-0.25	0.18	-4.25	0.46	0.38	0.24	-0.27	0.76	0.91	0.12
N#Cc1ccc(-c2c(-c3ncn[nH]3)sc(N3CCOCC3)c2C#N)c(F)c1	0.27	-0.29	-1.35	0.33	0.65	0.57	-0.08	0.61	1.08	0.24
NC(=O)c1cnc(N[C@@H]2CCCC[C@@H]2N)nc1Nc1cccc(-n2nccn2)c1	0.91	6.88	6.77	-0.14	2.09	0.39	5.31	0.77	1.27	0.71
COc1cc2ncnc(Sc3nnc(C)s3)c2cc1OC	0.11	4.44	-0.85	0.25	0.64	0.17	2.49	0.32	1.21	1.4
CCCCNc1ncc(-c2ccc(CN3CCOCC3)cn2)c(NC2CCC(O)CC2)n1 (stereo not given)	4.09	9.44	8.95	0.2	0.7	0.43	9.08	0.1	0.37	0.71
COc1cc2nccc(Oc3ccc(NC(=O)Nc4cc(C)on4)c(Cl)c3)c2cc1OC [Tivozanib (AV-951)]	3.28	9.77	2.86	2.41	0.62	0.21	10.8	0.55	0.52	-0.04
Cc1nc(-c2cn3c(n2)-c2ccc(-c4cnn(C(C)(C)C(N)=O)c4)cc2OCC3)n(C(C)C)n1 [Taselisib (GDC 0032)]	0.16	0.89	0.74	0.19	0.59	0.36	-0.08	0.16	1.28	0.87
OCCn1cc(-c2cnc3nnn(Cc4ccc5ncccc5c4)c3n2)cn1	-0.21	0.33	-2.44	0.66	0.46	0.28	-0.29	0.46	0.2	0.97
C=CC(=O)Nc1cc(Nc2nccc(-c3cn(C)c4ccccc34)n2)c(OC)cc1N(C)CCN(C)C [Osimertinib (AZD9291)]	0.2	13.5	-1.95	0.53	0.54	0.3	5.5	0.25	1.03	0.47
Oc1c(F)cc(-c2cnccc2-c2ccc(N3CCOCC3)cc2)cc1F	0.16	3.05	-0.48	0.43	0.5	0.44	0.26	0.6	0.96	0.44
NC[C@@](O)(c1ccc(Cl)cc1)c1ccc(-c2cn[nH]c2)cc1	0.11	1.75	0.67	0.5	0.47	2.11	0.77	0.65	0.91	0.04
Cc1cc(C(C)Nc2ccccc2)c2nc(N3CCOCC3)cc(=O)n2c1 (stereo not given)	-0.32	0.35	-2.9	0.25	0.38	0.22	0.32	0.59	0.64	0.53
C=CC(=O)Nc1cccc(Nc2nc(Nc3ccc(NC4CN(CCF)C4)cc3OC)ncc2C(F)(F)F)c1	0.41	6.71	1.25	0.72	0.43	0.24	-0.88	0.16	1.07	0.62
CC[C@@H]1C(=O)N(C)c2cnc(Nc3ccc(C(=O)NC4CCN(C)CC4)cc3OC)nc2N1C1CCCC1	-0.45	0.42	1.14	0.12	0.28	0.24	0.39	0.4	0.75	0.09
